High-throughput results as filed in PubChem BioAssay.
DAX1 inh-1: NR0B1 (DAX1) inhibition | inhibition, % at 6.75 µM | P51843 | hit rate 0.99% among 340,000 | HEK293 Gal4-DAX1 luciferase reporter, luminescence;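 active means inhibition above the mean over all tested compounds plus 3 SD, cut at about 4.2% in these data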;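 further: 0% = DAX1-transfected cells with DMSO and 100% = empty-vector control cells with DMSO; inhibition shows as a rise in luminescence from relieved DAX1 repression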
Target sequence (P51843 207-470 limits assumed): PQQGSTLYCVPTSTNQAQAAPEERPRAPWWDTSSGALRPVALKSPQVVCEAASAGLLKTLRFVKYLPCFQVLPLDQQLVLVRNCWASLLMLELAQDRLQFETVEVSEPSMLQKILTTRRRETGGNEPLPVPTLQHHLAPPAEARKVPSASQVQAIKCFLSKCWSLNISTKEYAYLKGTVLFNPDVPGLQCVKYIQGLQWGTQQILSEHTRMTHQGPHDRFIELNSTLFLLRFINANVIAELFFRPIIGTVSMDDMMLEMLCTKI
hgDAF-12 ag: hgDAF-12 agonism, primary luciferase screen. HEK293 GAL4-hgDAF12 UAS-luciferase reporter, agonist luminescence; normalized to butyrate control. activation, % at 6.8 µM. hit rate 1.8% among 370,000. AID 687014;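 active means activation above a cutoff set at the mean of all screened compounds plus 3 SD, cut at about 10% in these data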;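 further: 0% = DMSO wells and 100% = sodium butyrate wells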
DAX1 inh-2: inhibitors of DAX1 repression of SF-1 activated StAR promoter. hit rate 1.1% among 370,000. HEK293T StAR-luciferase reporter, SF-1/DAX-1 repression relief. inhibition, % at 6.8 µM;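 active means inhibition above the mean over all tested compounds plus 3 SD, cut at about 3.6% in these data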;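 further: 0% = DAX-1 cells with DMSO and 100% = cells lacking DAX-1 with DMSO; higher inhibition means more luminescence from relief of DAX-1 repression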
Wee1 degr inh: human Wee1 degradation inhibition, primary screen; P30291; HeLa Luc-Wee1K328M stability, luciferase luminescence; 100% = proteasome inhibitor MG132 effect; reporter increase, % at 5 µM; hit rate 1.2% among 220,000;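 active means activation above the mean of all tested compounds plus 3 SD, set per screening run, cut at about 8.8% in these data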;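 further: cells exposed to compound for 20 h before luminescence read; 0% = DMSO alone and 100% = MG132 at 30 µM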
ssDAF-12 act: activators of S. stercoralis DAF-12 nuclear receptor; HEK293 ssDAF-12/GRIP1 lit1-tk-luc reporter, luminescence; % of 3 µM dafachronic acid response; activation, % at 6.8 µM; hit rate 1% among 370,000;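 active means activation above the mean over all tested compounds plus 3 SD, cut at about 0.9% in these data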;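 further: 0% = DMSO-only wells and 100% = 3 µM delta7-dafachronic acid wells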
hcDAF12 agonist: activates DAF-12 receptor from parasite H. contortus; hit rate 1.4% among 370,000; HEK293 hcDAF-12 lit1-tk-luc reporter, luminescence; 0% DMSO, 100% Δ7-dafachronic acid; activation, % at 6.8 µM;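 active means activation above the mean of all tested compounds plus 3 SD, cut at about 5.5% in these data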;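 further: 100% = response to 3 µM Δ7-dafachronic acid high control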
An asterisk follows results filed as active. Shown are actives, neighbours in structure and some others; about 4.6% of the full set was active somewhere.

How did COC(=O)CN(Cc1cn(Cc2ccccc2)nn1)S(=O)(=O)c1ccccc1Br do in these assays?
hgDAF-12 ag: 4; DAX1 inh-2: -1; ssDAF-12 act: -1; hcDAF12 agonist: 1

Results for COc1ccccc1CN(C)C[C@@H]1OCc2cnnn2CCCC(=O)N([C@H](C)CO)C[C@H]1C ?
DAX1 inh-1: 4.2*; hgDAF-12 ag: -1; DAX1 inh-2: 1; ssDAF-12 act: 0; hcDAF12 agonist: 1

What do the screens show for `O=Cc1ccc(OCc2ccccn2)cc1`?
DAX1 inh-1: 1; hgDAF-12 ag: 11*; DAX1 inh-2: 0; Wee1 degr inh: 5; ssDAF-12 act: -1; hcDAF12 agonist: 1

What do the screens show for `O=C(Nc1ccc(-c2nc3ccccc3o2)cc1)c1cccnc1`?
DAX1 inh-1: 0; hgDAF-12 ag: 6; DAX1 inh-2: 1; Wee1 degr inh: 11*; ssDAF-12 act: -1; hcDAF12 agonist: 0

What do the screens show for `CCN(CC)S(=O)(=O)c1cc(C(=O)NC2CCCCC2)ccc1C`?
DAX1 inh-1: -1; hgDAF-12 ag: 11*; DAX1 inh-2: 2; Wee1 degr inh: 5; ssDAF-12 act: 0; hcDAF12 agonist: 3

How did COc1ccc(O)c(C(=O)CC(=O)c2ccccc2)c1 do in these assays?
Wee1 degr inh: -4

Results for CC(C)(C)C1CCC(=NNC(=O)c2ccccc2-n2cccc2)CC1 (centres undefined) ?
DAX1 inh-1: -1; hgDAF-12 ag: 0; DAX1 inh-2: 0; Wee1 degr inh: 4; ssDAF-12 act: 0; hcDAF12 agonist: 6.0*

Results for CC(=O)c1c(C(=O)O)c2ccccc2[nH]c1=O ?
DAX1 inh-1: 4.8*; hgDAF-12 ag: -1; DAX1 inh-2: 0; Wee1 degr inh: -3; ssDAF-12 act: -1; hcDAF12 agonist: 0

How did Cc1csc(NC(=O)c2ccc(C)o2)n1 do in these assays?
DAX1 inh-1: 1; hgDAF-12 ag: 12*; DAX1 inh-2: 2; Wee1 degr inh: 4; ssDAF-12 act: 1; hcDAF12 agonist: 1

What do the screens show for `Clc1ccc(OCc2nnc(-c3ccccc3Br)o2)cc1`?
DAX1 inh-1: 0; hgDAF-12 ag: 0; DAX1 inh-2: 0; Wee1 degr inh: 0; ssDAF-12 act: 2.1*; hcDAF12 agonist: 0

Results for O=C1CCCC(O)=C1N=Nc1ccc(C(=O)O)cc1 ?
DAX1 inh-1: 1; hgDAF-12 ag: 0; DAX1 inh-2: 1; Wee1 degr inh: 0; ssDAF-12 act: -2; hcDAF12 agonist: 0

What do the screens show for `COc1ccc2nc(NC(=O)c3cc(C)oc3C)sc2c1`?
DAX1 inh-1: 0; hgDAF-12 ag: 11*; DAX1 inh-2: 2; Wee1 degr inh: 1; ssDAF-12 act: 0; hcDAF12 agonist: 1

How did Cc1ccc(Cc2c(C(C)(C)C)nc3cc(C)c(Br)c(C)n23)cc1 do in these assays?
hgDAF-12 ag: 2; DAX1 inh-2: -1; ssDAF-12 act: 1.2*; hcDAF12 agonist: 4

Results for CC(=O)Nc1ccc(NCc2cccs2)cc1 ?
DAX1 inh-1: 4.3*; hgDAF-12 ag: -3; DAX1 inh-2: 0; ssDAF-12 act: -1; hcDAF12 agonist: -2

What do the screens show for `CN(C)c1ccc(/C=N/NC(=O)c2ccccn2)cc1`?
DAX1 inh-1: 1; hgDAF-12 ag: 12*; DAX1 inh-2: 3; Wee1 degr inh: 1; ssDAF-12 act: 1.3*; hcDAF12 agonist: 5

Results for CC(c1nc2ccccc2[nH]1)n1c(=O)c(-c2ccco2)nc2ccccc21 (centres undefined) ?
hgDAF-12 ag: 4; DAX1 inh-2: -1; ssDAF-12 act: -1; hcDAF12 agonist: 0

How did COc1ccccc1C(=O)NNC(=O)CCCN1C(=O)/C(=C/c2cccs2)SC1=S do in these assays?
DAX1 inh-1: 0; hgDAF-12 ag: 3; DAX1 inh-2: 0; Wee1 degr inh: -2; ssDAF-12 act: -2; hcDAF12 agonist: -1

How did COc1ccc(NC(=O)c2ccc3c(c2)n(C)c(=O)n3C)cc1 do in these assays?
DAX1 inh-1: 6.4*; hgDAF-12 ag: 0; DAX1 inh-2: 0; Wee1 degr inh: -2; ssDAF-12 act: -2; hcDAF12 agonist: -2

How did O=C(NCCc1ccc(Cl)cc1)c1cccs1 do in these assays?
DAX1 inh-1: 1; hgDAF-12 ag: 8; DAX1 inh-2: 2; Wee1 degr inh: 0; ssDAF-12 act: -1; hcDAF12 agonist: 0

What do the screens show for `Oc1ccc(N=Nc2ccccc2)o1`?
DAX1 inh-1: -2; hgDAF-12 ag: 0; DAX1 inh-2: 0; ssDAF-12 act: 4.4*; hcDAF12 agonist: 0

How did O=C(CCc1ccccc1)Nc1ccc2c(c1)OCO2 do in these assays?
DAX1 inh-1: 4; hgDAF-12 ag: 10; DAX1 inh-2: 1; ssDAF-12 act: -1; hcDAF12 agonist: 2

What do the screens show for `CC(C)C1Cc2c(sc(NC(=S)NC(=O)c3ccccc3)c2C#N)CO1` (centres undefined)?
DAX1 inh-1: 1; hgDAF-12 ag: 3; DAX1 inh-2: 0; Wee1 degr inh: 1; ssDAF-12 act: -1; hcDAF12 agonist: 0

How did N#C/C(=C\c1cccn1S(=O)(=O)c1cccc([N+](=O)[O-])c1)S(=O)(=O)c1ccc(F)cc1 do in these assays?
hgDAF-12 ag: -2; DAX1 inh-2: -1; ssDAF-12 act: 0; hcDAF12 agonist: 0

Results for CCCN1CCC2(CC1)NC(C(=O)O)Cc1c2[nH]c2ccccc12 (centres undefined) ?
DAX1 inh-1: 1

What do the screens show for `CCCNC(=O)c1cc(C2CCCCN2C(=O)c2cc(C(C)(C)C)nn2C)on1` (centres undefined)?
hgDAF-12 ag: 0; DAX1 inh-2: -1; ssDAF-12 act: -1; hcDAF12 agonist: -1

Results for O=C(Nc1sc2c(c1C(=O)O)CCC2)c1cccs1 ?
DAX1 inh-1: 2; hgDAF-12 ag: 4; DAX1 inh-2: 1; Wee1 degr inh: 1; ssDAF-12 act: -1; hcDAF12 agonist: 5.7*

What do the screens show for `COc1ccc2c(c1)C(=O)N(Cc1ccccc1)C(=O)C2(C)C`?
DAX1 inh-1: 0; hgDAF-12 ag: 0; DAX1 inh-2: 0; ssDAF-12 act: -1; hcDAF12 agonist: -3

Results for CN(CC1CCOCC1)C(=O)CC1C(=O)NCCN1Cc1ccc(-c2ccccc2)cc1 (centres undefined) ?
DAX1 inh-1: 0; hgDAF-12 ag: 2; DAX1 inh-2: 0; Wee1 degr inh: 9.1*; ssDAF-12 act: -1; hcDAF12 agonist: 0
